What all share (conditions): mRNA level, 48 h; actives raise or lower the signal
Read-out in experiment [1]: Bcl-2 (BAD) gene, BAD (gene 572)
Kind of experiment: LTEA_HepaRG_BAD: Life Technologies and Expression Analysis (LTEA) Assay for Bcl-2 (BAD) gene using HepaRG (AID 2283469). An outline of the steps:
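Differentiated human HepaRG cells in serum-free induction medium were exposed in duplicate for 48 h to eight concentrations (top 100 uM, half-log steps, 0.5% DMSO). BAD mRNA was quantified by qRT-PCR normalised to ACTB, GAPDH and POLR2A, with bidirectional fitting versus DMSO.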

Read-out in experiment [2]: Bcl-2 (BAX) gene, BAX (gene 581)
Briefly: LTEA_HepaRG_BAX: Life Technologies and Expression Analysis (LTEA) Assay for Bcl-2 (BAX) gene using HepaRG (AID 2283470). The method in brief: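 Differentiated HepaRG cells exposed 48 h in serum-free induction medium, eight half-log concentrations from 100 uM, in duplicate, 0.5% DMSO vehicle. BAX mRNA by TaqMan qRT-PCR, normalised to ACTB, GAPDH and POLR2A.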

Read-out in experiment [3]: Alpha-fetoprotein (AFP) gene, AFP (gene 174)
Briefly: LTEA_HepaRG_AFP: Life Technologies and Expression Analysis (LTEA) Assay for Alpha-fetoprotein (AFP) gene using HepaRG (AID 2283472). The method in brief: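 Differentiated human HepaRG cells exposed 48 h in serum-free induction medium, 8-point half-log series from 100 uM in 0.5% DMSO, duplicate. AFP mRNA by qRT-PCR, normalized to ACTB, GAPDH, POLR2A; bidirectional fit vs DMSO.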

Read-out in another experiment: BCL2L11 (gene 10018)
Kind of experiment: LTEA_HepaRG_BCL2L11: Life Technologies and Expression Analysis (LTEA) Assay for Bcl-2 (BCL2L11) gene using HepaRG (AID 2283473). An outline of the steps:
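BCL2L11 transcript levels are measured by Fluidigm qRT-PCR, normalized to three housekeeping genes. HepaRG cultures were plated 48 h, then treated 48 h with test chemical (top 100 uM, half-log, 0.5% DMSO vehicle); curves were fitted bidirectionally against DMSO.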

Read-out in experiment [4]: Apolipoprotein A-V (APOA5) gene, APOA5 (gene 116519)
Kind of experiment: LTEA_HepaRG_APOA5: Life Technologies and Expression Analysis (LTEA) Assay for Apolipoprotein A-V (APOA5) gene using HepaRG (AID 2283474). An outline of the steps: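 APOA5 transcript levels were quantified by qRT-PCR, normalized to three housekeeping genes, after 48 h chemical treatment of HepaRG cells (8 points, 100 uM maximum, half-log steps, 0.5% DMSO). Curves fitted in both directions against vehicle.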

Read-out in experiment [5]: Apoptosis regulator Bcl-2 (Homo sapiens) (UniProt P10415)
Kind of experiment: LTEA_HepaRG_BCL2: Life Technologies and Expression Analysis (LTEA) Assay for Bcl-2 gene using HepaRG (AID 2283475). The method in brief:
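Differentiated human HepaRG cells in serum-free induction medium exposed 48 h, in duplicate, to 8-point half-log series from 100 uM in 0.5% DMSO. BCL2 mRNA by qRT-PCR (TaqMan/Fluidigm), normalized to ACTB, GAPDH, POLR2A; bidirectional fit against DMSO.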

Read-out in experiment [6]: Bcl-2 (BID) gene, BID (gene 637)
Briefly: LTEA_HepaRG_BID: Life Technologies and Expression Analysis (LTEA) Assay for Bcl-2 (BID) gene using HepaRG (AID 2283476). The method in brief:
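Gene expression by qRT-PCR in HepaRG cells after 48 h exposure, duplicate wells, eight half-log concentrations topping at 100 uM in 0.5% DMSO. Normalized to ACTB, GAPDH, POLR2A; bidirectional fitting relative to DMSO.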

Read-out in the next experiment: Caspase-3 (Homo sapiens) (UniProt P42574)
Briefly: LTEA_HepaRG_CASP3: Life Technologies and Expression Analysis (LTEA) Assay for cysteine-aspartic acid protease (CASP3) using HepaRG (AID 2283477). An outline of the steps: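 Expression of CASP3 was quantified by TaqMan qRT-PCR against three housekeeping genes (ACTB, GAPDH, POLR2A), bidirectionally versus 0.5% DMSO. HepaRG cultures received compounds in duplicate, top 100 uM with half-log steps, for 48 h in serum-free induction medium.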

Read-out in experiment [7]: Cytochrome P450 (CYP24A1), CYP24A1 (gene 1591)
Kind of experiment: LTEA_HepaRG_CYP24A1: Life Technologies and Expression Analysis (LTEA) Assay for Cytochrome P450 (CYP24A1) using HepaRG (AID 2283478). An outline of the steps: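 mRNA of CYP24A1 quantified by TaqMan qRT-PCR (ACTB/GAPDH/POLR2A normalization) after 48 h chemical exposure of HepaRG cells, top concentration 100 uM, half-log steps, 0.5% DMSO vehicle, duplicates. Curves fitted bidirectionally against DMSO baseline.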

Read-out in experiment [8]: Cytochrome P450 (CYP1A2), CYP1A2 (gene 1544)
Briefly: LTEA_HepaRG_CYP1A2: Life Technologies and Expression Analysis (LTEA) Assay for Cytochrome P450 (CYP1A2) using HepaRG (AID 2283479). An outline of the steps: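 CYP1A2 transcript measured by TaqMan qRT-PCR against three housekeeping genes after 48-hour chemical exposure of HepaRG cells. Eight-point half-log series topping at 100 uM in 0.5% DMSO, duplicates; gain or loss fitted relative to vehicle.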

Read-out in experiment [9]: cysteine-aspartic acid protease (CASP8), CASP8 (gene 841)
Briefly: LTEA_HepaRG_CASP8: Life Technologies and Expression Analysis (LTEA) Assay for cysteine-aspartic acid protease (CASP8) using HepaRG (AID 2283480). An outline of the steps:
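Differentiated human HepaRG cells, plated 48 h then switched to serum-free induction medium, were exposed in duplicate for 48 h to 8 half-log concentrations up to 100 uM in 0.5% DMSO. CASP8 mRNA was quantified by qRT-PCR, normalized to ACTB/GAPDH/POLR2A.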

Read-out in experiment [10]: Cytochrome P450 (CYP2B6), CYP2B6 (gene 1555)
Kind of experiment: LTEA_HepaRG_CYP2B6: Life Technologies and Expression Analysis (LTEA) Assay for Cytochrome P450 (CYP2B6) using HepaRG (AID 2283481). The method in brief: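 CYP2B6 transcript level quantified by qRT-PCR against three housekeeping genes, fitted bidirectionally relative to DMSO. HepaRG cultures received chemicals for 48 h, 8-point half-log series from 100 uM in 0.5% DMSO, duplicate wells, serum-free induction medium.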

Read-out in experiment [11]: Cytochrome P450 2C19 (Homo sapiens) (UniProt P33261)
Kind of experiment: LTEA_HepaRG_CYP2C19: Life Technologies and Expression Analysis (LTEA) Assay for CYP2C19 using HepaRG (AID 2283482). An outline of the steps: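 CYP2C19 transcript levels by qRT-PCR, normalized to three housekeeping genes, in HepaRG cells after 48 h chemical exposure. Eight-point half-log series topping at 100 uM, 0.5% DMSO vehicle. Increases and decreases both fitted against DMSO.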

Read-out in the next experiment: CYP2C9 (gene 1559)
Kind of experiment: LTEA_HepaRG_CYP2C9: Life Technologies and Expression Analysis (LTEA) Assay for CYP2C9 using HepaRG (AID 2283484). The method in brief: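 Differentiated human HepaRG cells were exposed 48 h in serum-free induction medium to eight half-log concentrations up to 100 uM in 0.5% DMSO. CYP2C9 mRNA was measured by qRT-PCR, normalized to ACTB, GAPDH and POLR2A, and fitted bidirectionally against DMSO.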

Read-out in a further experiment: CYP2E1 (gene 1571)
Briefly: LTEA_HepaRG_CYP2E1: Life Technologies and Expression Analysis (LTEA) Assay for CYP2E1 using HepaRG (AID 2283485). The method in brief: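 HepaRG cells, plated 48 h, then exposed 48 h in serum-free induction medium to eight half-log concentrations from 100 uM in 0.5% DMSO, duplicate. CYP2E1 mRNA by qRT-PCR, normalized to ACTB/GAPDH/POLR2A; bidirectional fit versus DMSO.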

Read-out in another experiment: CYP4A11 (gene 1579)
Kind of experiment: LTEA_HepaRG_CYP4A11: Life Technologies and Expression Analysis (LTEA) Assay for CYP4A11 using HepaRG (AID 2283486). The method in brief: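 Readout is CYP4A11 transcript level by qRT-PCR, normalized to three housekeeping genes and fitted bidirectionally against 0.5% DMSO. Human HepaRG cells were treated 48 h, in duplicate, with an 8-point half-log series topping at 100 uM.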

Read-out in experiment [12]: Cytochrome P450 3A4 (Homo sapiens) (UniProt P08684)
Briefly: LTEA_HepaRG_CYP3A4: Life Technologies and Expression Analysis (LTEA) Assay for CYP3A4 using HepaRG (AID 2283487). An outline of the steps:
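In a human hepatic line (HepaRG), duplicate wells were treated 48 h with up to 100 uM chemical in half-log dilutions. Endpoint: CYP3A4 mRNA induction or loss relative to 0.5% DMSO vehicle, by qRT-PCR.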

Read-out in another experiment: CYP2C8 (gene 1558)
Briefly: LTEA_HepaRG_CYP2C8: Life Technologies and Expression Analysis (LTEA) Assay for CYP2C8 using HepaRG (AID 2283483). The method in brief:
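Differentiated human HepaRG cells were exposed for 48 h in serum-free induction medium to eight half-log concentrations up to 100 uM in 0.5% DMSO, in duplicate. CYP2C8 mRNA was measured by TaqMan qRT-PCR, normalized to ACTB, GAPDH and POLR2A, and fitted bidirectionally against DMSO.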

Read-out in experiment [13]: adenosine kinase (ADK) gene, ADK (gene 132)
Kind of experiment: LTEA_HepaRG_ADK: Life Technologies and Expression Analysis (LTEA) Assay for adenosine kinase (ADK) gene using HepaRG (AID 2283471). An outline of the steps: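 Following 48 h exposure of HepaRG cells in 0.5% DMSO (top concentration 100 uM, duplicate wells), ADK mRNA induction or suppression was measured by qRT-PCR, normalised to ACTB/GAPDH/POLR2A, and fitted bidirectionally relative to vehicle.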

Activity calls are given as the source filed them. How the source made its calls: active means hit-call score of the fitted dose curve at least 0.9, where 1 is the maximum; inactive means score below 0.9.

Sequence of Cytochrome P450 2C19 (Homo sapiens) (P33261 whole entry, looked up): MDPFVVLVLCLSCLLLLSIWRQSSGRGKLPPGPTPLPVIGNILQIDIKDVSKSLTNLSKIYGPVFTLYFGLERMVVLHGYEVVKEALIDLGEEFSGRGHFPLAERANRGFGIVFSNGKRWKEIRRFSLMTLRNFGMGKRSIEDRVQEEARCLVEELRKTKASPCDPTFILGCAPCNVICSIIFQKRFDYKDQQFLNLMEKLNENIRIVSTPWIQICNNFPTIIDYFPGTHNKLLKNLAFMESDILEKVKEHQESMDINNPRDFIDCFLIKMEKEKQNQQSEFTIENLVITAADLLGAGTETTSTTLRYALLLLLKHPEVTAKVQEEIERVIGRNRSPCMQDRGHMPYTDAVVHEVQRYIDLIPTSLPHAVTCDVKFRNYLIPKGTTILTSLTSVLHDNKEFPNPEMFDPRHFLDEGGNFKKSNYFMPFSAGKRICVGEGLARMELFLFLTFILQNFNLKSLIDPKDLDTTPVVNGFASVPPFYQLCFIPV
Sequence of Caspase-3 (Homo sapiens) (P42574 whole entry, looked up): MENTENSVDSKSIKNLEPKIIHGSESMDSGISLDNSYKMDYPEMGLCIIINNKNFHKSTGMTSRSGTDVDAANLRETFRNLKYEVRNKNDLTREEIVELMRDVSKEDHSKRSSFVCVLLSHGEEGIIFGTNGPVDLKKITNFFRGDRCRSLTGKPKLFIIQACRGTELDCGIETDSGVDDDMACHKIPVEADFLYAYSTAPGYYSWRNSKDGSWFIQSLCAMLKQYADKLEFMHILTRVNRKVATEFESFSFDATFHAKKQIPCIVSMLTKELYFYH
Sequence of Cytochrome P450 3A4 (Homo sapiens) (P08684 whole entry, looked up): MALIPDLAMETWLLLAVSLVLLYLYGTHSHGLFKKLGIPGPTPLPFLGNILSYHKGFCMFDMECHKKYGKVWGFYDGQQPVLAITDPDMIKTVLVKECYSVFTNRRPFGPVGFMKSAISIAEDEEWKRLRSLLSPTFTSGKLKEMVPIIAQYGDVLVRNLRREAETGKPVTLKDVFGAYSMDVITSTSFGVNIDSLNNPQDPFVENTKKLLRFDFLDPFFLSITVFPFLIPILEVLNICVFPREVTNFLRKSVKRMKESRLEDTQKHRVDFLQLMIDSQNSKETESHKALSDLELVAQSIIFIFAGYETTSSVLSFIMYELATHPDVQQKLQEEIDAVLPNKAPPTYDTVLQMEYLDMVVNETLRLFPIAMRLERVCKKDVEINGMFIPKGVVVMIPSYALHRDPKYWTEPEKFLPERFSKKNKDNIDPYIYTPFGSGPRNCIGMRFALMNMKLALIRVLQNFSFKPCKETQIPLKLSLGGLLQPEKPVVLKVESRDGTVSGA
Sequence of Apoptosis regulator Bcl-2 (Homo sapiens) (P10415 whole entry, looked up): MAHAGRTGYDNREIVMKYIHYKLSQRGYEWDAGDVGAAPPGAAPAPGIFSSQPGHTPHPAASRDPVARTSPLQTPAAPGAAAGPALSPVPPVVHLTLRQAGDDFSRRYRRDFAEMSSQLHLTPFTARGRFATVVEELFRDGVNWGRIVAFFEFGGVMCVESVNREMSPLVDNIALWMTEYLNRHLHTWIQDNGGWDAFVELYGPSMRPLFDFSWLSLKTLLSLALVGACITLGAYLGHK

As a reminder, the AC50 is the concentration at which the activity in the assay is half-maximal. For `CC(C)[C@H](C(=O)O[C@H](C#N)c1cccc(Oc2ccccc2)c1)c1ccc(Cl)cc1`, the call (in [1]; in experiment [2]; with BCL2L11 (gene 10018); in experiment [4]; in experiment [5]; in experiment [6]) was inactive. Also, the compound was called inactive (with Caspase-3 (Homo sapiens); in experiment [7]; in experiment [9]; with CYP2C9 (gene 1559); with CYP4A11 (gene 1579)). The AC50 in [3] is 24.7 µM (active); in experiment [8], 37.3 µM (active); in experiment [10] it was 20.8 µM (active); in experiment [11] it was 34.2 µM (active); in the experiment with CYP2E1 (gene 1571), 50 µM (active); in [12], 10.5 µM (active).

On to `CNc1cnn(-c2cccc(C(F)(F)F)c2)c(=O)c1Cl`, for which the result (in [1]; in experiment [2]; with BCL2L11 (gene 10018); in [4]; in experiment [5]; in experiment [6]) was inactive. In addition, the result (with Caspase-3 (Homo sapiens); in experiment [7]; in experiment [9]; with CYP2C8 (gene 1558); with CYP2C9 (gene 1559); with CYP4A11 (gene 1579)) was inactive. For the same compound, the AC50 in experiment [3] is 22 µM (active); in [8], 6.1 µM (active); in [10], 6.51 µM (active); in experiment [11] it was 21.6 µM (active); in the experiment with CYP2E1 (gene 1571), 41.1 µM (active); in experiment [12], 31.5 µM (active).

In the case of `CCCOc1nn(C(=O)NS(=O)(=O)c2ccccc2C(=O)OC)c(=O)n1C`, the compound was called inactive (in experiment [1]; in [2]; in experiment [13]; in experiment [3]; with BCL2L11 (gene 10018); in [4]). Besides, the call (in experiment [5]; in experiment [6]; with Caspase-3 (Homo sapiens); in experiment [7]; in experiment [8]; in experiment [9]) was inactive. The compound was called inactive (in experiment [10]; in experiment [11]; in the experiment with CYP2C8 (gene 1558); with CYP2C9 (gene 1559); in the experiment with CYP2E1 (gene 1571); in the experiment with CYP4A11 (gene 1579)). In addition, the call in [12] was inactive.

The record behind these values is PubChem BioAssay (EPA / NIEHS).
